The record followed here is ChEMBL document CHEMBL3988442, “University of Dundee, Small-Polar-MMV Screening Library” (2021).

The structures appear in SMILES notation.

The experiment concerns the target Shiga toxin 2 (Escherichia coli O157:H7) (UniProt P09385+P09386). Put plainly: E. coli 0.157:H7 Shiga Toxin SOP - stx2 screening assay. The format is functional. Also on record: scale not given: direction of the effect not stated beside the values. Particulars: 30 µM.
As for `Cc1cccc(CN2CC3(CCNCC3)OCC2=O)n1`, the Percent Effect came out at 5.99%.

For `CCOCC1CN(S(C)(=O)=O)Cc2cnn(C)c21` (stereo not given), the Percent Effect was -35.8%.

Take `NC(=O)C1(c2cnccn2)CCCN1Cc1cc2ccccc2o1` (stereo not given): the Percent Effect was determined as 11.4%.

Turning to `Cc1nn(C)c(C)c1CC(=O)N1CCC(Nc2cccnn2)CC1`, the Percent Effect was -23.4%.

In the case of `CS(=O)(=O)NCC1CCCN(Cc2ccc(F)c3cccnc23)C1` (stereo not given), the Percent Effect was -44.4%.

On to `Cc1ncoc1C(=O)N1CCn2c(COCC3CC3)cnc2C1C` (stereo not given), for which the Percent Effect is -10.6%.

For the molecule `CCC(=O)N1CCc2[nH]cnc2C12CCN(C(=O)CCS(C)(=O)=O)CC2`, the Percent Effect was 9.19%.

Regarding `Cn1ccc(NC(=O)Cc2cccc(F)c2)n1`, the Percent Effect is -9.92%.

As for `CNc1cncc(C2CCCN(S(C)(=O)=O)C2)n1` (stereo not given), the Percent Effect was found to be 2.62%.

Consider `Cc1nc2ccccn2c1CN(Cc1cccnc1)CC1CCCO1` (stereo not given), for which the Percent Effect was -8.1%.

Regarding `CCOC(C)c1nc(CN2CCN(c3nccc(C)n3)CC2)cs1` (stereo not given), the Percent Effect was -1.8%.

Turning to `COC[C@H]1CCC[C@]12CN(C(=O)NCc1ccccc1)CCO2`, the Percent Effect was -17.2%.

On to `O=C(NCC(=O)N1CCCCC1)c1ccc(Cl)cc1I`, for which the Percent Effect amounted to 1.85%.

On to `Cc1nc(N2CCCC2)ncc1-c1cc(O)nc(N2CCCC2)n1`, for which the Percent Effect is -0.674%.

With `O=C1N(c2ccccc2)Cc2nc(=O)[nH]n21`, the Percent Effect is -29.1%.

Regarding `Cc1cccc(C(=O)NCc2ccc(N3CCCCC3)nc2)n1`, the Percent Effect was -10.8%.

For the molecule `O=C(Cn1cccnc1=O)NC(Cc1cccs1)c1ccccn1` (stereo not given), the Percent Effect is -0.987%.

For `CC(=O)Nc1nc(C(=O)NC(C)c2ccc(F)cc2)cs1` (stereo not given), the Percent Effect worked out at 26.2%.

On to `Cc1ccccc1CN1CCC2(COCc3cnc(N(C)C)nc32)C1` (stereo not given), for which the Percent Effect was -15.8%.

Regarding `COc1cccc2c1OCC(C(=O)NC1CCN(S(C)(=O)=O)CC1)C2` (stereo not given), the Percent Effect came to 11.1%.

With `COCCc1noc(CN2CCCC(Cn3nc(C)nc3C)C2)n1` (stereo not given), the Percent Effect stood at 22.8%.

With `Cc1ccc2c(n1)N(C)CCN(C(=O)C1CC1)C2`, the Percent Effect was -13.9%.

For the molecule `CCc1nnc(CN2CCN(C(=O)c3ccccn3)CC2)o1`, the Percent Effect is 21.4%.

As for `CCN(C(=O)CCCOc1ccccc1F)c1ccncc1`, the Percent Effect amounted to 1.08%.

Take `CN(Cc1ccc(Cl)c(Cl)c1)C(=O)CNC(N)=O`: the Percent Effect was 10.2%.

As for `CN(Cc1nnc(C2CC2)n1C)C1CCN(Cc2ccon2)C1` (stereo not given), the Percent Effect worked out at 14.2%.

For `Cn1nc2c(cc1=O)CN(Cc1nnc(C3CC3)o1)CC2`, the Percent Effect was -53.6%.

Turning to `Cn1ccc(CN2CCC(COC3CCCC3)CC2)cc1=O`, the Percent Effect was -19.3%.

For the molecule `CCOC(=O)N1CCN(c2nc(NCCCO)c3ccccc3n2)CC1`, the Percent Effect was -29.9%.

Consider `Cc1cnn(CC2CN(CCN3CCCC3=O)CCO2)c1` (stereo not given), for which the Percent Effect came out at 8.14%.

Regarding `COCc1cccc(C(=O)N2CCCCC2c2nccs2)c1` (stereo not given), the Percent Effect came to 18.2%.

For `CCCNC(=O)c1cc2c(nc1O)CCC(C)C2` (stereo not given), the Percent Effect was -21.4%.

`c1ccc(-n2ccc(CN3CCCC3Cn3cccn3)n2)cc1` (stereo not given): the Percent Effect was -19.3%.

With `Cc1nc(C)n(CC2CCCN2Cc2nc(N)c3ccccc3n2)n1` (stereo not given), the Percent Effect is -29.4%.

As to `O=C(CN1CCOC(Cn2cccn2)C1)Nc1nccs1` (stereo not given), the Percent Effect is -17.3%.

For the molecule `CC(C)OCc1ncn2c1CN(Cc1ccc(F)cc1)CCC2`, the Percent Effect stood at 3.71%.

As for `Cn1cnc2c1CCN(Cc1nc(COc3ccc(F)cc3)no1)C2`, the Percent Effect amounted to 19%.

With `Cc1cc(C)n(CC2CN(Cc3cscn3)CCO2)n1` (stereo not given), the Percent Effect was -3.38%.

In the case of `CN1CCC/C1=N\S(=O)(=O)c1ccc(NC(=O)c2cccs2)cc1`, the Percent Effect was -166%.

Consider `CN(CCc1ccccc1)C1CCCN(Cc2nccn2C)C1` (stereo not given), for which the Percent Effect is -0.197%.
